What follows are binders tested against AgAbp1 (assay: SPOT peptide array binding signal intensity (averaged, normalized) (arbitrary units (background-subtracted, floor 0; scale differs between SH3 domains)); higher = stronger binding of the SH3 domain to the peptide).
Procedure: (§1)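 GST-tagged SH3 domains from S. cerevisiae (Sc), A. gossypii (Ag), C. albicans (Ca) and S. pombe (Sp) were incubated at 10 ug/ml overnight at 4 C on cellulose SPOT membranes carrying 292 synthetic 15-mer peptides mined from the S. cerevisiae proteome (cysteines replaced by serines). Binding was detected with anti-GST antibody, HRP secondary and chemiluminescence, quantified with Genespotter, and reported as normalized spot intensities averaged over biological replicates.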

Binder	SPOT peptide array binding signal intensity
NHSRSLFSLPGNQQS	31
LYKRKPILLPDPKPL	30.5

Each binder was assayed against AgBbc1 in the same assay as above.
Procedure: as §1

Binder	SPOT peptide array binding signal intensity
NHSRSLFSLPGNQQS	21.5
LYKRKPILLPDPKPL	≤ 0

The binders below were run against AgBem1-D1 in the same assay as above.
Procedure: as §1

Binder	SPOT peptide array binding signal intensity
NHSRSLFSLPGNQQS	96.5
LYKRKPILLPDPKPL	≤ 0

What follows are binders tested against AgBzz1-D1 in the same assay as above.
Procedure: as §1

Binder	SPOT peptide array binding signal intensity
NHSRSLFSLPGNQQS	38
LYKRKPILLPDPKPL	44

Each binder was assayed against AgBzz1-D2 in the same assay as above.
Procedure: as §1

Binder	SPOT peptide array binding signal intensity
NHSRSLFSLPGNQQS	20.5
LYKRKPILLPDPKPL	70

These binders were tested against AgCyk3 in the same assay as above.
Procedure: as §1

Binder	SPOT peptide array binding signal intensity
NHSRSLFSLPGNQQS	1
LYKRKPILLPDPKPL	≤ 0

These binders were tested against AgFus1 in the same assay as above.
Procedure: as §1

Binder	SPOT peptide array binding signal intensity
NHSRSLFSLPGNQQS	786
LYKRKPILLPDPKPL	≤ 0

What follows are binders tested against AgHof1 in the same assay as above.
Procedure: as §1

Binder	SPOT peptide array binding signal intensity
NHSRSLFSLPGNQQS	58.8
LYKRKPILLPDPKPL	11

These binders were tested against AgHse1 in the same assay as above.
Procedure: as §1

Binder	SPOT peptide array binding signal intensity
NHSRSLFSLPGNQQS	2350
LYKRKPILLPDPKPL	93

These binders were tested against AgLsb1 in the same assay as above.
Procedure: as §1

Binder	SPOT peptide array binding signal intensity
NHSRSLFSLPGNQQS	246
LYKRKPILLPDPKPL	208

Each binder was assayed against AgLsb4 in the same assay as above.
Procedure: as §1

Binder	SPOT peptide array binding signal intensity
NHSRSLFSLPGNQQS	45
LYKRKPILLPDPKPL	1.5

Each binder was assayed against AgMyo5 in the same assay as above.
Procedure: as §1

Binder	SPOT peptide array binding signal intensity
NHSRSLFSLPGNQQS	44.5
LYKRKPILLPDPKPL	≤ 0

Each binder was assayed against AgNbp2 in the same assay as above.
Procedure: as §1

Binder	SPOT peptide array binding signal intensity
NHSRSLFSLPGNQQS	44
LYKRKPILLPDPKPL	4.5

The binders below were run against AgRvs167 in the same assay as above.
Procedure: as §1

Binder	SPOT peptide array binding signal intensity
NHSRSLFSLPGNQQS	14
LYKRKPILLPDPKPL	≤ 0

What follows are binders tested against AgSho1 in the same assay as above.
Procedure: as §1

Binder	SPOT peptide array binding signal intensity
NHSRSLFSLPGNQQS	64
LYKRKPILLPDPKPL	≤ 0

Each binder was assayed against AgSla1-D1-D2 in the same assay as above.
Procedure: as §1

Binder	SPOT peptide array binding signal intensity
NHSRSLFSLPGNQQS	58.5
LYKRKPILLPDPKPL	29

What follows are binders tested against AgSla1-D3 in the same assay as above.
Procedure: as §1

Binder	SPOT peptide array binding signal intensity
NHSRSLFSLPGNQQS	13.5
LYKRKPILLPDPKPL	9

The binders below were run against CaAbp1-D1 in the same assay as above.
Procedure: as §1

Binder	SPOT peptide array binding signal intensity
NHSRSLFSLPGNQQS	266
LYKRKPILLPDPKPL	292

Each binder was assayed against CaAbp1-D2 in the same assay as above.
Procedure: as §1

Binder	SPOT peptide array binding signal intensity
NHSRSLFSLPGNQQS	430
LYKRKPILLPDPKPL	140

What follows are binders tested against CaBbc1 in the same assay as above.
Procedure: as §1

Binder	SPOT peptide array binding signal intensity
NHSRSLFSLPGNQQS	111
LYKRKPILLPDPKPL	16.5

What follows are binders tested against CaBem1-D1 in the same assay as above.
Procedure: as §1

Binder	SPOT peptide array binding signal intensity
NHSRSLFSLPGNQQS	27
LYKRKPILLPDPKPL	≤ 0

Each binder was assayed against CaBzz1-D1 in the same assay as above.
Procedure: as §1

Binder	SPOT peptide array binding signal intensity
NHSRSLFSLPGNQQS	5.5
LYKRKPILLPDPKPL	150

What follows are binders tested against CaBzz1-D2 in the same assay as above.
Procedure: as §1

Binder	SPOT peptide array binding signal intensity
NHSRSLFSLPGNQQS	31
LYKRKPILLPDPKPL	40.8

Each binder was assayed against CaCyk3 in the same assay as above.
Procedure: as §1

Binder	SPOT peptide array binding signal intensity
NHSRSLFSLPGNQQS	1.5
LYKRKPILLPDPKPL	4

Each binder was assayed against CaFus1 in the same assay as above.
Procedure: as §1

Binder	SPOT peptide array binding signal intensity
NHSRSLFSLPGNQQS	1930
LYKRKPILLPDPKPL	39

These binders were tested against CaHof1 in the same assay as above.
Procedure: as §1

Binder	SPOT peptide array binding signal intensity
NHSRSLFSLPGNQQS	0.25
LYKRKPILLPDPKPL	0.75

The binders below were run against CaHse1 in the same assay as above.
Procedure: as §1

Binder	SPOT peptide array binding signal intensity
NHSRSLFSLPGNQQS	296
LYKRKPILLPDPKPL	≤ 0

The binders below were run against CaLsb1 in the same assay as above.
Procedure: as §1

Binder	SPOT peptide array binding signal intensity
NHSRSLFSLPGNQQS	2
LYKRKPILLPDPKPL	228

What follows are binders tested against CaLsb4 in the same assay as above.
Procedure: as §1

Binder	SPOT peptide array binding signal intensity
NHSRSLFSLPGNQQS	≤ 0
LYKRKPILLPDPKPL	≤ 0

Each binder was assayed against CaMyo5 in the same assay as above.
Procedure: as §1

Binder	SPOT peptide array binding signal intensity
NHSRSLFSLPGNQQS	85.2
LYKRKPILLPDPKPL	≤ 0

These binders were tested against CaNbp2 in the same assay as above.
Procedure: as §1

Binder	SPOT peptide array binding signal intensity
NHSRSLFSLPGNQQS	358

Each binder was assayed against CaRvs167 in the same assay as above.
Procedure: as §1

Binder	SPOT peptide array binding signal intensity
NHSRSLFSLPGNQQS	54.7

The binders below were run against CaRvs167-3 in the same assay as above.
Procedure: as §1

Binder	SPOT peptide array binding signal intensity
NHSRSLFSLPGNQQS	70.5

The binders below were run against CaSho1 in the same assay as above.
Procedure: as §1

Binder	SPOT peptide array binding signal intensity
NHSRSLFSLPGNQQS	838

What follows are binders tested against CaSla1-D1-D2 in the same assay as above.
Procedure: as §1

Binder	SPOT peptide array binding signal intensity
NHSRSLFSLPGNQQS	25.5

Each binder was assayed against CaSla1-D3 in the same assay as above.
Procedure: as §1

Binder	SPOT peptide array binding signal intensity
NHSRSLFSLPGNQQS	23.8

These binders were tested against ScAbp1 in the same assay as above.
Procedure: as §1

Binder	SPOT peptide array binding signal intensity
NHSRSLFSLPGNQQS	48

Each binder was assayed against ScBbc1 in the same assay as above.
Procedure: as §1

Binder	SPOT peptide array binding signal intensity
NHSRSLFSLPGNQQS	0.75

These binders were tested against ScBem1-D1 in the same assay as above.
Procedure: as §1

Binder	SPOT peptide array binding signal intensity
NHSRSLFSLPGNQQS	6.5

The binders below were run against ScBzz1-D1 in the same assay as above.
Procedure: as §1

Binder	SPOT peptide array binding signal intensity
NHSRSLFSLPGNQQS	10

These binders were tested against ScBzz1-D2 in the same assay as above.
Procedure: as §1

Binder	SPOT peptide array binding signal intensity
NHSRSLFSLPGNQQS	10.5

The binders below were run against ScCyk3 in the same assay as above.
Procedure: as §1

Binder	SPOT peptide array binding signal intensity
NHSRSLFSLPGNQQS	29.5

What follows are binders tested against ScFus1 in the same assay as above.
Procedure: as §1

Binder	SPOT peptide array binding signal intensity
NHSRSLFSLPGNQQS	595

What follows are binders tested against ScHof1 in the same assay as above.
Procedure: as §1

Binder	SPOT peptide array binding signal intensity
NHSRSLFSLPGNQQS	3.5

The binders below were run against ScHse1 in the same assay as above.
Procedure: as §1

Binder	SPOT peptide array binding signal intensity
NHSRSLFSLPGNQQS	2940

What follows are binders tested against ScLsb1 in the same assay as above.
Procedure: as §1

Binder	SPOT peptide array binding signal intensity
NHSRSLFSLPGNQQS	2.75

Each binder was assayed against ScLsb2 in the same assay as above.
Procedure: as §1

Binder	SPOT peptide array binding signal intensity
NHSRSLFSLPGNQQS	7

The binders below were run against ScLsb3 in the same assay as above.
Procedure: as §1

Binder	SPOT peptide array binding signal intensity
NHSRSLFSLPGNQQS	4

What follows are binders tested against ScLsb4 in the same assay as above.
Procedure: as §1

Binder	SPOT peptide array binding signal intensity
NHSRSLFSLPGNQQS	≤ 0

These binders were tested against ScMyo3 in the same assay as above.
Procedure: as §1

Binder	SPOT peptide array binding signal intensity
NHSRSLFSLPGNQQS	29.5

What follows are binders tested against ScMyo5 in the same assay as above.
Procedure: as §1

Binder	SPOT peptide array binding signal intensity
NHSRSLFSLPGNQQS	67.2

What follows are binders tested against ScNbp2 in the same assay as above.
Procedure: as §1

Binder	SPOT peptide array binding signal intensity
NHSRSLFSLPGNQQS	104

These binders were tested against ScPex13 in the same assay as above.
Procedure: as §1

Binder	SPOT peptide array binding signal intensity
NHSRSLFSLPGNQQS	≤ 0

Each binder was assayed against ScRvs167 in the same assay as above.
Procedure: as §1

Binder	SPOT peptide array binding signal intensity
NHSRSLFSLPGNQQS	17

These binders were tested against ScSho1 in the same assay as above.
Procedure: as §1

Binder	SPOT peptide array binding signal intensity
NHSRSLFSLPGNQQS	1120

What follows are binders tested against ScSla1-D1-D2 in the same assay as above.
Procedure: as §1

Binder	SPOT peptide array binding signal intensity
NHSRSLFSLPGNQQS	90.5

Each binder was assayed against ScSla1-D3 in the same assay as above.
Procedure: as §1

Binder	SPOT peptide array binding signal intensity
NHSRSLFSLPGNQQS	2.25

These binders were tested against SpAbp1-D1 in the same assay as above.
Procedure: as §1

Binder	SPOT peptide array binding signal intensity
NHSRSLFSLPGNQQS	196

These binders were tested against SpBbc1 in the same assay as above.
Procedure: as §1

Binder	SPOT peptide array binding signal intensity
NHSRSLFSLPGNQQS	5.5

What follows are binders tested against SpBzz1-D1 in the same assay as above.
Procedure: as §1

Binder	SPOT peptide array binding signal intensity
NHSRSLFSLPGNQQS	28

What follows are binders tested against SpBzz1-D2 in the same assay as above.
Procedure: as §1

Binder	SPOT peptide array binding signal intensity
NHSRSLFSLPGNQQS	2.5

These binders were tested against SpCyk3 in the same assay as above.
Procedure: as §1

Binder	SPOT peptide array binding signal intensity
NHSRSLFSLPGNQQS	≤ 0

What follows are binders tested against SpHof1 in the same assay as above.
Procedure: as §1

Binder	SPOT peptide array binding signal intensity
NHSRSLFSLPGNQQS	176

Each binder was assayed against SpHof1-2 in the same assay as above.
Procedure: as §1

Binder	SPOT peptide array binding signal intensity
NHSRSLFSLPGNQQS	10.8

The binders below were run against SpHof1-3 in the same assay as above.
Procedure: as §1

Binder	SPOT peptide array binding signal intensity
NHSRSLFSLPGNQQS	992

The binders below were run against SpHse1 in the same assay as above.
Procedure: as §1

Binder	SPOT peptide array binding signal intensity
NHSRSLFSLPGNQQS	1960

The binders below were run against SpLsb1 in the same assay as above.
Procedure: as §1

Binder	SPOT peptide array binding signal intensity
NHSRSLFSLPGNQQS	27.5

What follows are binders tested against SpLsb4 in the same assay as above.
Procedure: as §1

Binder	SPOT peptide array binding signal intensity
NHSRSLFSLPGNQQS	20

The binders below were run against SpMyo1 in the same assay as above.
Procedure: as §1

Binder	SPOT peptide array binding signal intensity
NHSRSLFSLPGNQQS	72.5

The binders below were run against SpNbp2 in the same assay as above.
Procedure: as §1

Binder	SPOT peptide array binding signal intensity
NHSRSLFSLPGNQQS	125

The binders below were run against SpPex13 in the same assay as above.
Procedure: as §1

Binder	SPOT peptide array binding signal intensity
NHSRSLFSLPGNQQS	7

These binders were tested against SpRvs167 in the same assay as above.
Procedure: as §1

Binder	SPOT peptide array binding signal intensity
NHSRSLFSLPGNQQS	75

Each binder was assayed against SpSla1-D1-D2 in the same assay as above.
Procedure: as §1

Binder	SPOT peptide array binding signal intensity
NHSRSLFSLPGNQQS	3

These binders were tested against SpSla1-D3 in the same assay as above.
Procedure: as §1

Binder	SPOT peptide array binding signal intensity
NHSRSLFSLPGNQQS	13.5
